# Where “and” joins values, the source holds several entries; their conditions need not be identical. Equal entries are not always repeated. Calls of active or inactive are those of the source. Unless noted, no stated cut-off is given here; in the data, active means inhibition above about 80%; inactive means the rest.
# What was measured:
# [1] = LFS_MB_P medulloblastoma growth inhibition, cell-based, chromothripsis tumors, cisplatin or BGB combos (AID 1671449); conditions: LFS_MB_P medulloblastoma cells;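 further: cells exposed for 96 hours; 0% = vehicle DMSO and 100% = killing by high DMSO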
# [2] = HDN33 neuroblastoma growth inhibition, cell-based, chromothripsis tumors, cisplatin or BGB combos (AID 1671450); conditions: HDN33 neuroblastoma cells, stronger effect = higher value;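 further: cells exposed to compound for four days; 0% = vehicle DMSO and 100% = cell killing by high DMSO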
# [3] = HTB85 osteosarcoma cell growth inhibition, synergistic combos for chromothripsis tumors, BGB or cisplatin IC20 combos (AID 1671453); conditions: HTB85 osteosarcoma cells, drug combinations, stronger effect = higher value;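 further: cells exposed for 96 hours before readout; 0% = vehicle DMSO and 100% = high DMSO killing control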
# [4] = growth inhibition of CRL1545 osteosarcoma cells, cell-based, cisplatin and BGB IC20 combos (AID 1671464); conditions: stronger effect = higher value;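 further: cells exposed to compound for 96 hours before readout; 0% = vehicle DMSO and 100% = high DMSO killing control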
# [5] = ICB984 medulloblastoma cell growth inhibition, synergistic combos for chromothripsis tumors, cisplatin or BGB combos (AID 1671451; call rule not given here;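 further: cells exposed for 96 hours before readout; 0% = vehicle DMSO and 100% = killing by high DMSO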); conditions: ICB984 medulloblastoma cells, drug combinations, stronger effect = higher value
# [6] = LFS_MB_1R medulloblastoma cell growth inhibition, synergistic combos for chromothripsis tumors, cisplatin or BGB combos (AID 1671452); conditions: LFS_MB_1R medulloblastoma cells, stronger effect = higher value;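 further: cells exposed for 96 hours before readout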
# [7] = CRL2098 osteosarcoma cell growth inhibition, synergistic combos for chromothripsis tumors, BGB or cisplatin IC20 combos (AID 1671454); conditions: CRL2098 osteosarcoma cells, drug combinations, stronger effect = higher value;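 further: cells exposed for 96 h before readout; 0% = vehicle DMSO and 100% = killing by high DMSO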
# [8] = HD-MB03 medulloblastoma cell growth inhibition, synergistic combos for chromothripsis tumors, BGB or cisplatin IC20 combos (AID 1671455; in the data active means inhibition above about 83%;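 further: 0% = vehicle DMSO and 100% = high DMSO as cytotoxic control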); conditions: HD-MB03 medulloblastoma cells, stronger effect = higher value
# [9] = UWB1.289 ovarian carcinoma cell growth inhibition, synergistic combos for chromothripsis tumors, BGB or cisplatin combos (AID 1671456); conditions: UWB1.289 ovarian carcinoma cells, stronger effect = higher value;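 further: cells exposed to compound for four days; 0% = vehicle DMSO and 100% = killing by high DMSO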
# [10] = LFS_MB_2R medulloblastoma cell growth inhibition, synergistic combos for chromothripsis tumors, cisplatin combos (AID 1671457); conditions: LFS_MB_2R medulloblastoma cells, stronger effect = higher value;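 further: cells exposed to compound for four days before readout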
# [11] = MDA-MB-436 breast carcinoma cell growth inhibition, synergistic combos for chromothripsis tumors, BGB or cisplatin combos (AID 1671458; call rule not given here;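 further: cells exposed for 96 hours; 0% = vehicle DMSO and 100% = killing by high DMSO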); conditions: MDA-MB-436 breast carcinoma growth inhibition, drug combinations, stronger effect = higher value
# [12] = UWB1.289_BRCA1 ovarian cancer growth, cell-based, BGB or cisplatin combinations (AID 1671459); conditions: UWB1.289 BRCA1 ovarian carcinoma, drug combinations, stronger effect = higher value
# [13] = human astrocyte viability loss, single and combined drugs, cytotoxicity control for chromothriptic childhood tumor combination screen, cell-based, BGB or cisplatin IC20 combos (AID 1671460); conditions: Human astrocytes, drug combinations, stronger effect = higher value;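 further: cells exposed to compounds for 96 hours before viability readout; 0% = vehicle and 100% = killing control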
# [14] = growth inhibition of BT084 medulloblastoma cells, cell-based, ICGC_MB145, cisplatin and BGB IC40 combos (AID 1671461); conditions: drug combinations, stronger effect = higher value;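 further: cells exposed to drugs for 96 hours; 0% = vehicle DMSO and 100% = high DMSO full killing control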
# [15] = growth inhibition of RCMB18 medulloblastoma cells, cell-based, cisplatin and BGB IC40 combos (AID 1671462); conditions: stronger effect = higher value;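 further: cells exposed to compound for four days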
# [16] = measured here: combination with cisplatin, at 5 µM, stronger effect = higher value
# [17] = measured here: with cisplatin IC20, at 5 µM
# [18] = measured here: combination with BGB IC40, at 0.05 µM
# [19] = measured here: with BGB IC20 combination, at 0.5 µM
# [20] = measured here: with cisplatin IC20 combination, at 0.5 µM
# [21] = measured here: combination with cisplatin, at 0.5 µM
# [22] = measured here: combination with cisplatin, at 5 µM
structure (smiles),measurement,setting,value
COc1cccc2c1C(=O)c1c(O)c3c(c(O)c1C2=O)CC(O)(C(=O)CO)CC3OC1CC(N)C(O)C(C)O1 (stereo not drawn),inhibition,[1]; [16],118% and 119% and 108%
same,inhibition,"[2]; single agent, at 5 µM",99.7% and 99.6%
same,inhibition,[3]; at 0.5 µM,98.7% (active) and 98.9% (active) and 98.5% (active)
same,inhibition,[3]; [17],99.4% and 99.6% and 99.7%
same,inhibition,"[4]; single agent, at 5 µM",99.7% and 99.6% and 99.8%
C[C@@H]1O[C@@H](O[C@@H]2[C@@H](O)[C@H](OCCc3ccc(O)c(O)c3)O[C@H](CO)[C@H]2OC(=O)C=Cc2ccc(O)c(O)c2)[C@H](O)[C@H](O)[C@H]1O,inhibition,"[1]; at 0.5 µM, stronger effect = higher value",-19.7% (inactive)
same,inhibition,"[1]; measured here: combination with BGB IC20, at 0.005 µM",-7.94%
same,inhibition,"[1]; measured here: combination with BGB IC40, at 0.005 µM",-47.4%
same,inhibition,[1]; [18],-17.9%
same,inhibition,"[1]; measured here: combination with cisplatin, at 0.5 µM, stronger effect = higher value",-14.4%
same,inhibition,[1]; [16],-15.6%
same,inhibition,"[2]; BGB combo, at 5 µM",-0.831%
same,inhibition,[2]; at 0.5 µM,5.6% (inactive)
same,inhibition,"[2]; cisplatin combo, at 5 µM",41%
same,inhibition,[2]; [19],2.02%
same,inhibition,[2]; [20],15.9%
same,inhibition,"[2]; single agent, at 5 µM",21.8%
same,inhibition,"[5]; BGB IC20 combo, at 0.005 µM",-21.2%
same,inhibition,"[5]; BGB IC40 combo, at 0.005 µM",-5.21%
same,inhibition,"[5]; BGB IC40 combo, at 0.05 µM",-11.9%
same,inhibition,[5]; at 0.5 µM,-18.6% (inactive)
same,inhibition,"[5]; cisplatin combo, at 0.05 µM",-17.7%
same,inhibition,"[5]; cisplatin combo, at 0.5 µM",-31.1%
same,inhibition,"[5]; cisplatin combo, at 5 µM",-7.59%
same,inhibition,"[5]; measured here: 5 uM single agent, at 5 µM",-11%
same,inhibition,[6]; at 0.5 µM,-31.7% (inactive)
same,inhibition,[6]; [18],-26.1%
same,inhibition,[6]; [21],-49.4%
same,inhibition,[6]; [22],-50.3%
same,inhibition,[3]; at 0.5 µM,-2.22% (inactive)
same,inhibition,"[3]; measured here: with BGB IC20, at 0.5 µM",11%
same,inhibition,"[3]; measured here: with BGB IC20, at 5 µM",-2.54%
same,inhibition,"[3]; measured here: with cisplatin IC20, at 0.5 µM",-24.2%
same,inhibition,[3]; [17],13.7%
same,inhibition,"[3]; single agent, at 5 µM",14.4%
same,inhibition,[7]; at 0.5 µM,-20.3% (inactive)
same,inhibition,"[7]; measured here: combination with BGB at IC20, at 0.5 µM",-22.9%
same,inhibition,"[7]; measured here: combination with cisplatin at IC20, at 0.5 µM",-10.2%
same,inhibition,[8]; at 0.5 µM,-12.4% (inactive)
same,inhibition,"[8]; measured here: combo with BGB at IC20, at 0.5 µM",-18%
same,inhibition,"[8]; measured here: combo with cisplatin at IC20, at 0.5 µM",-15.8%
same,inhibition,[9]; at 0.5 µM,2.22% (inactive)
same,inhibition,"[9]; measured here: inhibition with BGB combination, at 0.05 µM",-13.4%
same,inhibition,"[9]; measured here: inhibition with cisplatin combination, at 0.05 µM",-3.75%
same,inhibition,[10]; at 0.5 µM,-23.2% (inactive)
same,inhibition,[10]; [21],-31.6%
same,inhibition,[10]; [22],-36.7%
same,inhibition,[11]; at 0.5 µM,-13.3% (inactive)
same,inhibition,"[11]; measured here: BGB combination, at 0.5 µM",-5.37%
same,inhibition,"[11]; measured here: BGB combination, at 5 µM",-8.31%
same,inhibition,"[11]; measured here: cisplatin combination, at 0.5 µM",-39.6%
same,inhibition,"[11]; measured here: cisplatin combination, at 5 µM",-30.4%
same,inhibition,"[12]; BGB combination, concentration series, at 5 µM",-4.79%
same,inhibition,[12]; at 0.5 µM,2.12% (inactive)
same,inhibition,"[12]; cisplatin combination, concentration series, at 5 µM",23.8%
same,inhibition,[13]; at 0.5 µM,3.51% (inactive)
same,inhibition,"[13]; measured here: combo with BGB IC20, at 0.5 µM",-0.074%
same,inhibition,"[13]; measured here: combo with cisplatin IC20, at 0.5 µM",5.26%
same,inhibition,[14]; at 0.5 µM,-15.3% (inactive)
same,inhibition,"[14]; cisplatin combination, at 0.5 µM",-21.1%
same,inhibition,"[14]; cisplatin combination, at 5 µM",-157%
same,inhibition,"[14]; measured here: BGB IC40 combination 0.05 uM, at 0.05 µM",-26.5%
same,inhibition,"[14]; single agent, at 5 µM",-19.8%
same,inhibition,[15]; at 0.5 µM,-0.47% (inactive)
same,inhibition,"[15]; cisplatin combo, at 5 µM",8.1%
same,inhibition,"[15]; measured here: BGB IC40 combination, at 0.05 µM",-349%
same,inhibition,[15]; [21],-0.428%
same,inhibition,"[15]; single agent, at 5 µM",-0.98%
same,inhibition,[4]; at 0.5 µM,3.16% (inactive)
same,inhibition,[4]; [19],-11.9%
same,inhibition,[4]; [20],9.28%
same,inhibition,"[4]; single agent, at 0.05 µM",-3.32%
same,inhibition,"[4]; single agent, at 5 µM",19.3%
